{"source": "ChEMBL document CHEMBL3988442", "about": "“University of Dundee, Small-Polar-MMV Screening Library” (2021)", "note": "Among all 53,000 compounds or so, about 900 (1.7%) showed an effect of 50% or more. For the sample, strong results were picked, then their nearest neighbours and some compounds at random."}
{"test_system": "Mycobacterium tuberculosis", "assay": "Cornell - Phenotypic assay to identify agents that inhibit growth of Mycobacterium tuberculosis", "type": "functional", "design": "scale not given: direction of the effect not stated beside the values", "settings": "10 mM as filed; unlikely as a test dose", "units": {"Percent Effect": "%"}}
{"smiles": "Cn1ccc(NC(=O)CN2CCN(C3CCCC3)C(=O)C2)n1", "Percent Effect": 47.35}
{"smiles": "COc1cccc(/C=C/CCN2CCC(C(=O)N3CCCC3)CC2)c1", "Percent Effect": 9.134}
{"smiles": "CCN(Cc1cccc(C)c1)Cn1nc(C)c2c(C)onc2c1=O", "Percent Effect": -12.96}
{"smiles": "COCCC(=O)NCc1ccc(-c2ncncc2C(=O)N(C)C)cc1", "Percent Effect": 32.24}
{"smiles": "COc1cccc(-c2cc(C(=O)N3N=C(C)CC3(O)C(F)F)[nH]n2)c1", "note": "(stereo not drawn)", "Percent Effect": 21.19}
{"smiles": "Cc1nc(N2CCOCC2)nc(C)c1NC(=O)Cc1ccc(Cl)cc1", "Percent Effect": -26.81}
{"smiles": "CNC(=O)c1cn[nH]c1C1CCN(Cc2ccccc2F)C1", "note": "(stereo not drawn)", "Percent Effect": -6.719}
{"smiles": "Cc1ccc2c(CC(=O)N(C)CCN(C)C)c(C)[nH]c2c1C.O=C(O)CC(O)(CC(=O)O)C(=O)O", "Percent Effect": 8.878}
{"smiles": "CCc1ccc(S(=O)(=O)Nc2cc(C(=O)O)c(F)cc2F)s1", "Percent Effect": 1.964}
{"smiles": "Cn1cnnc1S(=O)(=O)C1CCN(S(=O)(=O)c2ccc(Cl)s2)CC1", "Percent Effect": 6.004}
{"smiles": "CCc1nccn1C1CCCN(C(=O)c2cccc3c2OCO3)C1", "note": "(stereo not drawn)", "Percent Effect": -43.9}
{"smiles": "Cc1ccc(CN2CCCC(c3cnccn3)C2)s1", "note": "(stereo not drawn)", "Percent Effect": 14.09}
{"smiles": "COc1cccc2c1OCC(CNc1ccc(C)nn1)C2", "note": "(stereo not drawn)", "Percent Effect": 22.84}
{"smiles": "CCOc1cccc(COC(=O)c2cscn2)n1", "Percent Effect": 94.28}
{"smiles": "O=C(CC1=CSC2=NCCCN12)N1CCCCCC1c1ccco1", "note": "(stereo not drawn)", "Percent Effect": -8.894}
{"smiles": "O=C1CCC(=O)N1c1nn(Cc2ccccc2)cc1Cl", "Percent Effect": -38.92}
{"smiles": "O=C1NCCN1C(CNS(=O)(=O)C1CC1)Cc1cccc(F)c1", "note": "(stereo not drawn)", "Percent Effect": 21.82}
{"smiles": "O=S(=O)(Cc1ccccc1Cl)N1CCC2(CC1)OCCS2", "Percent Effect": 47.83}
{"smiles": "COc1cccc(NC(=O)NCC2CCCN(C3CCOCC3)C2)c1", "note": "(stereo not drawn)", "Percent Effect": -9.956}
{"smiles": "N#Cc1cccc(NC2CC(=O)N(C3Cc4ccccc4C3)C2)n1", "note": "(stereo not drawn)", "Percent Effect": 53.28}
{"smiles": "CCCNC(=O)c1nn(CC)cc1NC(=O)c1cn(C)nc1C", "Percent Effect": 34.88}
{"smiles": "CCc1onc(C)c1C(=O)N1CCC(c2cc3ncccc3cn2)CC1", "Percent Effect": -10.62}
{"smiles": "CN1N=C(C(=O)N2CCCCC2)S(=O)(=O)c2ccccc21", "Percent Effect": -10.66}
{"smiles": "CCCN1C[C@H]2CC[C@@H]1CN(Cc1cccc(-n3cccn3)c1)C2", "Percent Effect": 9.471}
{"smiles": "CC(C(N)=O)N1CCN(c2ncc(Cl)cn2)CC1", "note": "(stereo not drawn)", "Percent Effect": -8.902}
{"smiles": "COCCn1cncc1CN1CCCC(C)(c2ccccc2)C1", "note": "(stereo not drawn)", "Percent Effect": 16.9}
{"smiles": "Cl.O=C(NCCn1nc(C2CCNC2)c2cccnc21)c1ccccn1", "note": "(stereo not drawn)", "Percent Effect": -9.907}
{"smiles": "COCc1ccc(CNc2cnn(C(C)(C)C)c(=O)c2Cl)cc1", "Percent Effect": 55.73}
{"smiles": "COc1cccc(N2CCN(Cc3ccc4[nH]ccc4c3)CC2=O)c1", "Percent Effect": 56.6}
{"smiles": "Cc1nnc(C(C)N2CCc3[nH]c4ccc(Cl)cc4c3C2)o1", "note": "(stereo not drawn)", "Percent Effect": 34.8}
{"smiles": "Cc1ncc(S(=O)(=O)Nc2ccnn2C(C)C)[nH]1", "Percent Effect": 85.6}
{"smiles": "Cc1csc2c(C3CCN(CCOc4ccccc4F)CC3)nc(C)n12", "Percent Effect": -14.57}
{"smiles": "CCc1cc(NC(=O)C(c2cccc(F)c2)N2CCOCC2)[nH]n1", "note": "(stereo not drawn)", "Percent Effect": -14.2}
{"smiles": "CC(NC(=O)NCc1ccccc1)(C(=O)O)c1ccco1", "note": "(stereo not drawn)", "Percent Effect": -57.05}
{"smiles": "O=C(COc1coc(CN2CCCCC2)cc1=O)c1ccccc1", "Percent Effect": -5.787}
{"smiles": "CCCc1nc2c(c(C)c(C)n2Cc2cccnc2)c(N)c1CC", "Percent Effect": 0.8008}
{"smiles": "COc1cccc(CNC(=O)c2ccccc2-n2cnc(CN)c2)c1", "Percent Effect": -31.51}
{"smiles": "O=C(NC[C@]12COC[C@H]1CN(CC1CCOCC1)C2)c1ccccc1.O=C(O)C(F)(F)F", "Percent Effect": 14.72}
{"smiles": "CC1=C(C#N)C(=O)NC(=O)/C1=C\\c1c(C)nn(-c2ccc(C)cc2)c1O", "Percent Effect": 24.62}
{"smiles": "Cc1csc(CNC(=O)NCC(O)c2ccccc2)n1", "note": "(stereo not drawn)", "Percent Effect": -28.19}
{"smiles": "O=C(Nc1cccnc1)[C@H]1C[C@H]2OCC[C@H]2N(Cc2ccc(F)cc2)C1.O=C(O)C(F)(F)F.O=C(O)C(F)(F)F", "Percent Effect": 11.11}
{"smiles": "COCC(=O)N1CCc2ncc(Cn3cncn3)n2CC1", "Percent Effect": 12.01}
{"smiles": "CC(C)c1nc(C2CCCN2CCc2ccccn2)no1", "note": "(stereo not drawn)", "Percent Effect": -3.374}
{"smiles": "Cc1cn2c(n1)CCC(NC(=O)c1[nH]nc(C)c1Br)C2", "note": "(stereo not drawn)", "Percent Effect": -35.87}
{"smiles": "Cc1ccsc1CN(CCN(C)C)Cc1ccccn1", "Percent Effect": 3.624}
{"smiles": "O=C(NCCc1csc(-c2cccnc2)n1)c1cnn2c1CCCC2", "Percent Effect": -3.716}
{"smiles": "Cc1ccc(NC(=O)CS(=O)(=O)NC2CCC(C)CC2)nc1", "note": "(stereo not drawn)", "Percent Effect": 59.09}
{"smiles": "NC(=O)c1cnc(NC2CCC(c3ccccc3)CC2)c(Cl)c1", "note": "(stereo not drawn)", "Percent Effect": 57.03}
{"smiles": "Cc1cc(-c2ccccc2Cl)nc(N)n1", "Percent Effect": 22.73}
{"smiles": "O=C(CNc1cc(-n2cnnn2)ccc1F)NCc1ccccc1", "Percent Effect": 76.98}
{"smiles": "Cc1ccc(-c2noc(CN3CC(n4cc(C)cn4)C3)n2)cc1", "Percent Effect": 41.03}
{"smiles": "CN(C)C(=O)C1CN(Cc2ccc(C#N)cc2F)c2ccccc2O1", "note": "(stereo not drawn)", "Percent Effect": 104.6}
{"smiles": "CC(C)(C)CC(=O)N1CCC(c2nn(CCN)c3nccnc23)C1", "note": "(stereo not drawn)", "Percent Effect": -1.305}
{"smiles": "Cc1cc(CC(=O)NC2CCCN(Cc3ccccc3)C2=O)n[nH]1", "note": "(stereo not drawn)", "Percent Effect": -5.186}
{"smiles": "Clc1cc(N2CCN(C3CCOCC3)CC2)nc2[nH]ccc12", "Percent Effect": -30.2}
{"smiles": "COc1ccc(CNc2ncc(-c3cc(C)no3)c(C(C)C)n2)cc1", "Percent Effect": 36.58}
{"smiles": "CN(C)C(=O)N1CC2(CCNCC2)c2cc(Cl)ccc21.Cl", "Percent Effect": -44.55}
{"smiles": "COc1c(C2CCCN2C(=O)c2cncnc2C)c(C)nn1C", "note": "(stereo not drawn)", "Percent Effect": -27.58}
{"smiles": "CC(C)C(=O)NCCc1cc2nc(-c3ccncc3)ccn2n1", "Percent Effect": -48.83}
{"smiles": "Cc1csc(C(C)(C)NCCOc2ccc(CC#N)cc2)n1", "Percent Effect": -14.48}
{"smiles": "Cc1cc2nccc(C3CCCN(C(=O)c4ccccc4F)C3)n2n1", "note": "(stereo not drawn)", "Percent Effect": 8.36}
{"smiles": "CCC(=O)N1CCC(c2ncc3c(n2)CCNC3)CC1", "Percent Effect": -31.27}
{"smiles": "N#Cc1nc(COc2ccc3c(c2)OCO3)oc1N1CCCC1", "Percent Effect": 60.43}
{"smiles": "CC(C)c1nccc(C2CC(=O)Nc3n[nH]c(C4CCC4)c32)n1", "note": "(stereo not drawn)", "Percent Effect": 28.48}
{"smiles": "OCCn1nccc1C1CCN(CCOc2ccccc2Cl)CC1", "Percent Effect": -31.74}
{"smiles": "C1CC(CN2C[C@H]3CC[C@@H]2CN(Cc2noc(C4CCCC4)n2)C3)C1", "Percent Effect": 50.34}
{"smiles": "Cc1cccc(NC2CCN(C(=O)Nc3cc(C)on3)CC2)n1", "Percent Effect": -41.3}
{"smiles": "N#Cc1ncn(CCC(=O)Nc2ccc(Cl)cc2F)n1", "Percent Effect": 105.4}
